# Data published in article PMC8384837, “Expanding the binding specificity for RNA recognition by a PUF domain”.
# Residue numbers refer to the chain shown, from its start.
# Experiments:
# Assay in all cases: yeast three-hybrid, YBZ-1, SC-Leu-His + 0.5 mM 3-AT, 4 days
# Conditions in all cases: tags: N-Gal4 AD-HA kept; label: inside an RPR1-promoter hybrid RNA with tandem MS2 sites; ssRNA
# [1] = biological target: PUM1 PUF domain R4-QRG (Homo sapiens, UniProt Q14671 828-1176, N971Q;H972R;Q975G)
# How it was run: (§1)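 Pumilio-1 PUF domain libraries, randomized at the three base-contacting residues of each repeat, were co-expressed with matching RNA elements from a centromeric plasmid in strain YBZ-1, which carries a LexA–MS2 coat fusion and a HIS3 reporter. Transformants grew for four days on SC-Leu (input) or on SC-Leu-His + 0.5 mM 3-AT (selection), and the repeat regions were PCR-amplified and Illumina-sequenced. The interaction score is the log change in variant frequency from input to selection. That logarithm is base 2, with a pseudocount of 1 where a variant was absent.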
# [2] = biological target: T1, PUM1 PUF domain R6-FYC (Homo sapiens, UniProt Q14671 828-1176, N1043F;Q1047C)
# T1 sequence: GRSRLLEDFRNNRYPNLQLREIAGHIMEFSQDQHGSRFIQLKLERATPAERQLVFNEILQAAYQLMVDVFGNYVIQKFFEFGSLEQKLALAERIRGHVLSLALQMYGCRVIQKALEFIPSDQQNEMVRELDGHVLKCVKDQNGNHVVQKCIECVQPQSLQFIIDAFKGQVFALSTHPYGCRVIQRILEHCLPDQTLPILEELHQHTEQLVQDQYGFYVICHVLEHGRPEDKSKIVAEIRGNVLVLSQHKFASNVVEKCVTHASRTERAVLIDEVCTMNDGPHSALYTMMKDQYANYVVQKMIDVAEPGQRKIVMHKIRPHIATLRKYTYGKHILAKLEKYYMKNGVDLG
# How it was run: as §1
# [3] = biological target: PUM1 PUF domain R8-LYG (Homo sapiens, UniProt Q14671 828-1176, N1122L;Q1126G)
# How it was run: as §1
# [4] = biological target: PUM1 PUF domain R5-GFY (Homo sapiens, UniProt Q14671 828-1176, C1007G;R1008F;Q1011Y)
# How it was run: as §1
# [5] = biological target: T2, PUM1 PUF domain R6-TFR (Homo sapiens, UniProt Q14671 828-1176, N1043T;Y1044F;Q1047R)
# T2 sequence: T1 sequence with F216T, Y217F, C220R
# How it was run: as §1
# [6] = biological target: PUM1 PUF domain R7-RSG (Homo sapiens, UniProt Q14671 828-1176, S1079R;N1080S;E1083G)
# How it was run: as §1
# [7] = biological target: PUM1 PUF domain R5-RCI (Homo sapiens, UniProt Q14671 828-1176, C1007R;R1008C;Q1011I)
# How it was run: as §1
# [8] = biological target: PUM1 PUF domain R1-RIT (Homo sapiens, UniProt Q14671 828-1176, S863R;R864I;Q867T)
# How it was run: as §1
# [9] = biological target: PUM1 PUF domain R3-RNP (Homo sapiens, UniProt Q14671 828-1176, C935R;R936N;Q939P)
# How it was run: as §1
# [10] = biological target: PUM1 PUF domain R2-QWW (Homo sapiens, UniProt Q14671 828-1176, N899Q;Y900W;Q903W)
# How it was run: as §1
sequence,measurement,setting,value
GGCUAGAACUAGUGGAUCCCCCGGCGCCCGGCGGCUCGAGCCCGGGUAAGUGUAAAUAGUCUGCAUGCCGCCGGGCGCCAUGCCUGCAGGUCGACUCUAGAAAACAUG,binding signal,[1],3.75 log2 enrichment (interaction score)
same,binding signal,[2],3.33 log2 enrichment (interaction score)
same,binding signal,[3],0.62 log2 enrichment (interaction score)
same,binding signal,[4],3.55 log2 enrichment (interaction score)
same,binding signal,[5],5.59 log2 enrichment (interaction score)
GGCUAGAACUAGUGGAUCCCCCGGCGCCCGGCGGCUCGAGCCCGGGUAAGUUUAAAUAGUCUGCAUGCCGCCGGGCGCCAUGCCUGCAGGUCGACUCUAGAAAACAUG,binding signal,[6],2.86 log2 enrichment (interaction score)
GGCUAGAACUAGUGGAUCCCCCGGCGCCCGGCGGCUCGAGCCCGGGUAAGUCUAAAUAGUCUGCAUGCCGCCGGGCGCCAUGCCUGCAGGUCGACUCUAGAAAACAUG,binding signal,[6],0.33 log2 enrichment (interaction score)
GGCUAGAACUAGUGGAUCCCCCGGCGCCCGGCGGCUCGAGCCCGGGUAAGUGUCAAUAGUCUGCAUGCCGCCGGGCGCCAUGCCUGCAGGUCGACUCUAGAAAACAUG,binding signal,[7],2.64 log2 enrichment (interaction score)
GGCUAGAACUAGUGGAUCCCCCGGCGCCCGGCGGCUCGAGCCCGGGUAAGUGUAAAUCGUCUGCAUGCCGCCGGGCGCCAUGCCUGCAGGUCGACUCUAGAAAACAUG,binding signal,[8],5.29 log2 enrichment (interaction score)
GGCUAGAACUAGUGGAUCCCCCGGCGCCCGGCGGCUCGAGCCCGGGUAAGUGUAAUUAGUCUGCAUGCCGCCGGGCGCCAUGCCUGCAGGUCGACUCUAGAAAACAUG,binding signal,[9],4.2 log2 enrichment (interaction score)
GGCUAGAACUAGUGGAUCCCCCGGCGCCCGGCGGCUCGAGCCCGGGUAAGCGUAAAUAGUCUGCAUGCCGCCGGGCGCCAUGCCUGCAGGUCGACUCUAGAAAACAUG,binding signal,[3],2.57 log2 enrichment (interaction score)
GGCUAGAACUAGUGGAUCCCCCGGCGCCCGGCGGCUCGAGCCCGGGUAAGUGUAAAGAGUCUGCAUGCCGCCGGGCGCCAUGCCUGCAGGUCGACUCUAGAAAACAUG,binding signal,[10],5.58 log2 enrichment (interaction score)
GGCUAGAACUAGUGGAUCCCCCGGCGCCCGGCGGCUCGAGCCCGGGUAAGUGUUAAUAGUCUGCAUGCCGCCGGGCGCCAUGCCUGCAGGUCGACUCUAGAAAACAUG,binding signal,[4],2.65 log2 enrichment (interaction score)
GGCUAGAACUAGUGGAUCCCCCGGCGCCCGGCGGCUCGAGCCCGGGUAAGUGCAAAUAGUCUGCAUGCCGCCGGGCGCCAUGCCUGCAGGUCGACUCUAGAAAACAUG,binding signal,[5],5.38 log2 enrichment (interaction score)
